Literature values in PubChem BioAssay AID977611.
Out of some 3,900 compounds screened, about 3,900 (100%) were called active. Cut-off not given; nearly all actives show Kd up to about 4200 µM. The set was probably picked from earlier hits. The list shows a part of the results. Where a SMILES comes first, the peptide text is derived from it. Square brackets hold non-standard residues; d marks the D form. Residues, ends and D or L forms follow the SMILES beside them. Peptide text beside a SMILES is read from it. Orn(CH(NH2)2) = NC(N)NCCC[C@H](N)C(=O)O

Experiment: PubChem AID 977611
Settings: PDB protein-ligand complexes, literature Kd

In the case of O=C1C=C(O)C=CC1S(=O)(=O)n1cc2ccc(O)cc2c1 (stereo unspecified), the Kd (PDB entry 4mpe) is given as 426 nM (active).
For C/C(O)=[N+](/O)CCC[C@@H]1NC(=O)CNC(=O)CNC(=O)CNC(=O)C(CCCN(O)C(C)O)NC(=O)[C@H](CCCN(O)C(C)O)NC1=O.[Fe] (stereo partly specified), the Kd (protein: Iron-compound ABC transporter, iron compound-binding protein, PDB entry 4hmq) is given as 5.8 nM (active).
In the case of H-LLPTLPKLPSL-OH, the Kd (protein: Ankyrin Repeat Domains of Human ANKRA2, PDB entry 3v2x) is listed as 4500 nM (active).
For H-APTLPKLPSLS-OH, the Kd (protein: Ankyrin Repeat Domains of Human ANKRA2, PDB entry 3v2o) is listed as 4900 nM (active).
For C[C@@H](O)[C@H](N)C(=O)N[C@@H](CCCNC(N)N)C(=O)N[C@@H](CO)C(=O)N[C@@H](CCCCN)C(=O)N[C@@H](Cc1ccccc1)C(=O)N[C@@H](Cc1ccccc1)C(=O)N[C@@H](CC(N)=O)C(=O)O (H-T[Orn(CH(NH2)2)]SKFFN-OH), the Kd (protein: C-terminal domain of the Saccharomyces cerevisiae MUTL alpha (MLH1/PMS1) heterodimer, PDB entry 4fmo) is given as 2940 nM (active).
For CC(=O)N[C@H](C(=O)N[C@@H](CCCNC(N)N)C(=O)N[C@@H](CO)C(=O)N[C@@H](CCCCN)C(=O)N[C@@H](Cc1ccc(O)cc1)C(=O)N[C@@H](Cc1ccccc1)C(=O)N[C@@H](CCCCN)C(=O)O)C(C)C (Ac-V[Orn(CH(NH2)2)]SKYFK-OH), the Kd (protein: C-terminal domain of the Saccharomyces cerevisiae MUTL alpha (MLH1/PMS1) heterodimer, PDB entry 4fmn) is given as 750 nM (active).
For CC(=O)N[C@@H](Cc1cnc[nH]1)C(=O)N[C@@H](CO)C(=O)N[C@@H](CCCCN)C(=O)N[C@@H](Cc1ccc(O)cc1)C(=O)N1CCC[C@H]1C(=O)N[C@@H](CC(C)C)C(=O)N1CCC[C@H]1C(=O)N1CCC[C@H]1C(=O)N[C@@H](CC(C)C)C(=O)N1CCC[C@H]1C(=O)N[C@@H](CO)C(=O)N[C@@H](CC(C)C)C(N)=O (Ac-HSKYPLPPLPSL-NH2), the Kd (protein: Tyrosine-protein kinase HCK, PDB entry 2oi3) is given as 230 nM (active).
In the case of H-DADTLLHFATESTPD-OH, the Kd (protein: Beta-catenin-interacting protein 1, PDB entry 1t08) is listed as 3100 nM (active).
In the case of CC(C)C[C@H](NC(=O)[C@H](C)NC(=O)[C@H](CCC(=O)O)NC(=O)[C@H](CC(=O)O)NC(=O)[C@H](Cc1ccc(O)cc1)NC(=O)[C@H](CO)NC(=O)[C@@H]1CCCN1C(=O)[C@H](CC(C)C)NC(=O)CNC(=O)[C@@H](N)[C@@H](C)O)C(=O)N[C@@H](Cc1cnc[nH]1)C(=O)O (H-TGLPSYDEALH-OH), the Kd (protein: E3 ubiquitin-protein ligase NEDD4, PDB entry 2ez5) is given as 3000 nM (active).
For H-HPVGDADYFEY-OH, the Kd (protein: LA class I histocompatibility antigen, B-35 alpha chain HLA-B 35:01, PDB entry 4pr5) is listed as 2200 nM (active), the Kd (protein: MHC class I antigen HLA-B 35:08, PDB entry 4prd) is listed as 25400 nM (active) and the Kd (protein: MHC class I antigen-Beta-2-microglobulin, PDB entry 4prh) is listed as 25400 nM (active).
For H-ANPHGAARAEVY-OH, the Kd (protein: WD repeat-containing protein 5, WDR5, PDB entry 4erz) is given as 88 nM (active).
In the case of CC(C)C[C@H](NC(=O)[C@H](CC(=O)O)NC(=O)[C@H](Cc1ccc(O)cc1)NC(=O)[C@H](CC(C)C)NC(=O)[C@H](CCC(=O)O)NC(=O)[C@H](Cc1cnc[nH]1)NC(=O)[C@H](CC(C)C)NC(=O)[C@@H](NC(=O)[C@@H]1CCCN1C(=O)[C@@H]1CCCN1)[C@@H](C)O)C(=O)O (H-PPTLHELYDL-OH), the Kd (protein: Retinoblastoma-associated protein, PDB entry 2r7g) is given as 900 nM (active).
In the case of H-EPPLNPHGSARAEVHA-OH, the Kd (protein: WD repeat-containing protein 5, WDR5, PDB entry 4esg) is given as 2760 nM (active).
In the case of H-HPVGEADYFEY-OH, the Kd (protein: MHC class I antigen-Beta-2-microglobulin, PDB entry 4pri) is given as 93200 nM (active).
